Screen size: about 220,000 compounds; about 2,000 (0.91%) were called active. About 2% were inconclusive and are not listed. A selection follows. Results with a measured potency or affinity are listed apart. Values without a mark were called inactive. No stated cut-off is given here; in the data, inconclusive means inhibition above about 80% without an active follow-up result; inactive means below that; test concentration not stated here.

The assay is described as follows: M. tuberculosis H37Rv growth inhibitors, H37Rv strain (AID 1626).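 Further: bacteria incubated seven days before Alamar blue readout; 0% = bacteria only wells and 100% = bacteria with antibiotic wells.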 As to conditions: stronger effect = higher value, concentration not given here.
`Cc1ccc(C2NC(=O)CCC2[N+](=O)[O-])cc1` (stereo not drawn): the inhibition (as a rule, the drop in the measured response relative to a control, in per cent) was 1.52%.
The value for `NS(=O)(=O)c1ccc(NC(=O)C(Sc2ccccc2)c2ccccc2)cc1` (stereo not drawn) was 2.33%.
For `COc1cccc(CNC(=O)c2ccc3nc[nH]c3c2)c1` the value was -1.98%.
For the compound `O=C(COc1ccc(Br)cc1)NCc1cn2ccccc2n1`, the inhibition was -2.73%.
For `NC1=NC(=O)/C(=C\C=C\c2ccccc2)S1` the value was 2.56%.
The value for `CCCOc1ccc(/C=N/NC(=O)C(C)Sc2ccccn2)cc1OCC` (stereo not drawn) was 4.45%; that for `COc1cccc(/C=c2\s/c(=C\C(=O)C(C)(C)C)[nH]c2=O)c1` was 8.13%; that for `Cc1cccc(/C=C2\CS/C(=C\c3cccc(C)c3)C2=O)c1` was -5.7%.
For `Cc1cc(NC(=O)C(=O)c2cn(C)c3ccccc23)no1` the value was -4.05%.
Consider `CCC(=O)Nc1cccc(C2=NOC3(C2)C[C@@H](C(N)=O)N(C(=O)C2(C)CC2)C3)c1` (stereo partly drawn), for which the inhibition was -7.53%.
The value for `O=C(COC(=O)c1ccc(Br)cc1)NCCN1C(=O)CSC1=O` was -0.22%; that for `O=C(CN1C(=O)c2cccc3cccc1c23)Nc1ccccc1C(=O)NCc1ccco1` was -8.25%.
For `COc1ccc(C2C(C(=O)Nc3ccc4c(c3)OCCO4)c3ccccc3C(=O)N2C)cc1` (stereo not drawn), the inhibition is -5.2%.
As for `CC1=C(C(=O)Nc2ccccc2C)C(c2cccs2)NC(=S)N1` (stereo not drawn), the inhibition is -1.29%.
The value for `O=S(=O)(c1ccc(Cl)cc1)c1snnc1-c1ccccc1` was -9.09%; that for `O=S(=O)(c1ccc(F)cc1)c1snnc1-c1ccccc1` was -0.36%; that for `O=C(CNC(=S)N(Cc1ccccc1F)C1CCCCC1)NC1CC1` was -3.6%.
On to `O=C(Nc1ccc2sccc2c1)c1ccc(Cl)s1`, for which the inhibition was 59.4%.
For `Cc1ccc(/C=C/C(=O)Nc2ccc([N+](=O)[O-])cc2)o1` the value was 6.87%.
Turning to `O=C(O)/C=C/c1ccc([N+](=O)[O-])o1`, the inhibition is 7.14%.
With `CCOC(=O)/C=c1\s/c(=C(\C#N)C(N)=O)n(-c2ccccc2)c1=O`, the inhibition is 2.26%.
Take `COc1cc(/C=N/NC(=O)c2cnccn2)cc(OC)c1OC`: the inhibition was -6.81%.
For `CC1(C)CCCC2=C1CC1C(=O)N(N)C(=O)C1C2` (stereo not drawn) the value was 2.05%; for `Nc1ccccc1Nc1cccc(C(F)(F)F)c1`, 6.41%.
The value for `c1ccc(Nc2cccc3c(Nc4ccccc4)cccc23)cc1` was -3.47%; that for `COc1ccc(Nc2ccc(OC)cc2)cc1` was 47%.
For the compound `COc1ccc(Nc2cccccc2=O)cc1`, the inhibition was 1.3%.
The value for `Cc1ccc(Nc2ccccc2)cc1` was 6.23%.
The value for `Cc1ccc(Nc2ccc(C(=O)O)cc2N)cc1` was -7.86%.
The value for `FC(F)(F)c1nc2ccccc2nc1N/N=C/c1c(Cl)cccc1Cl` was 9.85%.
Consider `COCCN(C(=S)Nc1ccc(C)cc1C)C(C)c1ccco1` (stereo not drawn), for which the inhibition is -7%.
For `CSc1ncccc1C(=O)OCC(=O)c1ccccc1Br` the value was -4.85%.
The value for `CCOC(=O)c1cc(NC(=O)N2CCOCC2)c(C)nc1C` was -1.72%.
As to `CC(C)CNc1cc(N2CCCC2)ccc1[N+](=O)[O-]`, the inhibition was 4.85%.
The value for `CCCCCSc1nc2c(c(=O)[nH]c(=O)n2C)n1C` was 11.1%; that for `C/C(=C\C(=O)c1ccc(Br)cc1)NCc1ccc(C)cc1` was 4.34%.
On to `CCOc1cc(S(=O)(=O)N2CCOCC2)ccc1F`, for which the inhibition was -1.04%.
For `CC(C)[C@H](NS(=O)(=O)/C=C/c1ccccc1)C(=O)OCC(=O)NC(N)=O` the value was 0.26%; for `CC(Cn1cnc2ccccc21)C(=O)O` (stereo not drawn), -0.91%.
On to `Cc1cc(C)c(C(=O)Nc2ccc(C)c(C)c2)c(CC(C)(C)C(=O)O)c1`, for which the inhibition was -5.76%.
In the case of `CC(NC(=O)COC(=O)/C=C/c1cccc(C(F)(F)F)c1)c1ccccc1` (stereo not drawn), the inhibition is 5.27%.
`O=C1N=C(N2CCN(c3ccccc3)CC2)SC1Cc1ccccc1` (stereo not drawn): the inhibition was 1.7%.
In the case of `O=C(Nc1ccccc1)N1CCCC1c1cccs1` (stereo not drawn), the inhibition is -1.63%.
The value for `CC(=O)CSc1ccc(-c2nc3cc(C)c(C)cc3[nH]2)cn1` was 11.7%; that for `Cc1ccc2nc(-c3ccc(SCC(=O)O)nc3)[nH]c2c1` was 4.36%.
On to `Cc1nc(NC(=O)CSc2ccc(-c3nc4ccccc4[nH]3)cn2)sc1C`, for which the inhibition is -0.38%.
In the case of `Cc1cc2nc(-c3ccc(SCC(=O)NC(C)C)nc3)[nH]c2cc1C`, the inhibition is 1.74%.
As to `Cc1ccc2nc(-c3ccc(SCC(=O)Nc4nc(C)cs4)nc3)[nH]c2c1`, the inhibition was 0.98%.
Take `CCc1nnc(NC(=O)CSc2ccc(-c3nc4ccccc4[nH]3)cn2)s1`: the inhibition was -3.06%.
The value for `Cc1ncoc1C(=O)N1CCc2c([nH]c3ccccc23)C1C1CCCCC1` (stereo not drawn) was 11.8%; that for `CC(CS(=O)(=O)c1cccc2cccnc12)N1CCCCC1` (stereo not drawn) was 2.17%; that for `CCNc1nc(NCc2ccccc2)nc(SCC(N)=O)n1` was 78.2%.
`COc1ccc(NC(=O)Nc2sc(=S)n(C)c2C)cc1`: the inhibition was -3.18%.
Consider `CCOc1nc(-c2ccc(OC)cc2)ccc1-c1noc(C)n1`, for which the inhibition was 6.32%.
`Cc1nn(-c2ccccc2)c(N2CCCC2)c1/C=N/NC(=O)C1CC1`: the inhibition is 1.71%.
Regarding `COC(=O)C1=C(C)NC(=O)CC1c1ccc(F)c(Br)c1` (stereo not drawn), the inhibition was 13.5%.
Turning to `CCN(c1ccccc1)S(=O)(=O)c1ccc(C(=O)OC(C)C(=O)NCCC2=CCCCC2)cc1` (stereo not drawn), the inhibition was 0.82%.
The value for `COc1ccc(C(C(=O)NC2CCCCC2)N(C(=O)c2sc(C)nc2C)c2ccccc2)cc1` (stereo not drawn) was 1.23%.
For `COc1ccc(C(C(=O)NC2CCCCC2)N(C(=O)c2sc(C)nc2C)c2ccc(OC)cc2)cc1` (stereo not drawn) the value was 78.9%.
The value for `COc1ccc(N(C(=O)c2cnccn2)C(C(=O)NC2CCCCC2)c2ccc(O)cc2)cc1` (stereo not drawn) was 4.1%; that for `COc1ccc(C(C(=O)NC2CCCCC2)N(C(=O)c2ccccn2)c2cccnc2)cc1` (stereo not drawn) was -6.78%; that for `O=C(O)c1cccc(NC(=O)c2ccc(Cl)c(S(=O)(=O)N3CCCCCC3)c2)c1` was -5.92%.
Turning to `CCOc1ncccc1C(=O)OCc1ccc(C#N)cc1`, the inhibition was 4.57%.
Consider `Nc1nnc(SCC(=O)Nc2ccccc2)s1`, for which the inhibition is -3.63%.
As for `C=C1C(=O)[C@@]23[C@H](O)C[C@@H]4C(C)(C)CC[C@H](O)[C@]4(C)[C@@H]2C[C@H](O)[C@@H]1[C@H]3O`, the inhibition is -0.64%.
For `C#CCONC(=O)c1cc(OCC(F)(F)F)ccc1OCC(F)(F)F` the value was -4.59%; for `c1ccc(C(c2ccccc2)c2noc(CN3CCN(CC4CC4)CC3)n2)cc1`, 0.03%.
Consider `O=C(N/N=C/C=C/c1ccccc1)c1cccnc1`, for which the inhibition was -6.98%.
For `Cc1[nH]c(=O)[nH]c(=O)c1S(=O)(=O)N(C)Cc1ccccc1` the value was -4.39%.
For `CSCCC(NC(=O)c1cccc([N+](=O)[O-])c1)c1nc2ccccc2[nH]1` (stereo not drawn) the value was 24.1%; for `CSCC[C@H](NC(=O)c1cc([N+](=O)[O-])ccc1Cl)c1nc2ccccc2[nH]1`, 3.89%.
For the compound `CCN(CCCNC(=O)C1CCC(=O)N1Cc1ccccc1Cl)c1cccc(C)c1` (stereo not drawn), the inhibition is 4.14%.
For `CCOC(=O)C1=C(C)NC(=O)NC1c1c(C)nn(-c2ccccc2)c1Cl` (stereo not drawn) the value was -11.2%; for `O=Nc1c(O)[nH]c2ccc(Cl)cc12`, -4.64%.
In the case of `Cc1cc(C)cc(N=Cc2c(O)c3ccccc3oc2=O)c1`, the inhibition was 6.96%.
Regarding `COc1cccc(N=CC2=C(O)CCCC2=O)c1`, the inhibition was -8.36%.
For `CCOC(=O)c1c(-c2ccc(OC)cc2)csc1/N=C/C1=C(O)CCCC1=O` the value was 4.93%.
For `Cc1ccccc1N=Cc1cccc(O)c1O` the value was 30.2%; for `O=C1CCCC(O)=C1C=Nc1cccc(C(F)(F)F)c1`, 8.3%.
With `O=C1CCCC(O)=C1C=Nc1ccc(O)cc1`, the inhibition was 3.95%.
The value for `Cc1cccc(-c2nc(C#N)c(NCC3CCCO3)o2)c1` (stereo not drawn) was 8.91%; that for `CN(C)S(=O)(=O)c1ccc(NC(=S)NC(=O)c2cccs2)cc1` was -8.18%.
The value for `CCCc1nnc(NC(=O)CCCN2C(=O)c3ccccc3C2=O)s1` was -6.93%; that for `COC(=O)CCC(=O)N1CCc2cc(S(=O)(=O)N3CCc4ccccc43)ccc21` was -6.96%; that for `Cc1c(NC(=O)CSc2nnc(COc3ccccc3)n2-c2ccccc2)c(=O)n(-c2ccccc2)n1C` was -6.74%.
For `COc1ccc(C2SC[C@@H](C(=O)O)N2C(C)=O)cc1` (stereo partly drawn) the value was -5.12%; for `CC(C)C(=O)Nc1ncc(Cc2cccc(Cl)c2)s1`, 17.7%; for `Cc1ccc(-c2csc(N3C(=N)SCC3=O)n2)cc1`, -8.29%.
As to `N=C1SCC(=O)N1c1nc(-c2ccccc2)cs1`, the inhibition is -8.62%.
The value for `CCc1nnc(N2C(=N)SCC2=O)s1` was 10%; that for `O=C(CN1CCOCC1)Nc1ncc(Cc2cccc(Cl)c2)s1` was 9.73%; that for `O=C(CN1CCOCC1)Nc1ncc(Cc2ccccc2Cl)s1` was 9.04%.
As for `CC(C)(C)C(=O)Cn1c(NCCCl)nc2ccccc21`, the inhibition was 0.32%.
Turning to `CCc1ccccc1NC(=O)CN(C)C(=O)Cn1cc(C(F)(F)F)cc(Cl)c1=O`, the inhibition is 10%.
Take `CCN(CC(=O)Nc1ccc(NC(C)=O)cc1)C(=O)/C=C/c1cccs1`: the inhibition is -2.91%.
For `Clc1ccc(CN2CCN(c3ncnc4scc(-c5cccs5)c34)CC2)cc1` the value was 7.36%.
Take `O=C(Cn1cc2c(n1)CCCC2)NCCCN1CCN(C2CCCCC2)CC1`: the inhibition was -6.49%.
For `CC(=O)/C(=C(/O)c1ccccc1)c1nc2ccccc2[nH]1` the value was 2.45%.
